# PubChem BioAssay
# Experiment: TOR pathway CIT2 reporter hit retest – S. cerevisiae, GFP fusion, cherry picks, mother/daughter gates, confirmation (AID 2274)
# Conditions: S. cerevisiae CIT2-GFP strain, flow cytometry, 3 h; measured here: mother cell gate; at 10 µM; stronger effect = higher value
row,Compound,"GFP response, % of DMSO"
1,COc1cccc2cc(C(=O)N3CCN(C/C=C/c4ccccc4)CC3)c(=O)oc12,96.8%
2,O=S(=O)(/N=C(\Sc1ccc(Cl)cc1)c1ccccc1)c1ccccc1,83.7%
3,Cc1ccc(/C=c2\sc3nc(-c4cccs4)nn3c2=O)o1,104%
4,N=c1n(CCN2CCCCC2)c2ccccc2n1CC(=O)c1ccc(Cl)c(Cl)c1,78.3%
5,COc1ccc(/C=C/C(=O)NC(=S)NNC(=O)c2cnccn2)cc1,106%
6,CCCCNc1c(-c2ccc(SC(C)CC)cc2)nc2ccccn12 (stereo not drawn),91.4%
7,CCOC(=O)Cc1csc(NC(=O)CSc2nnc(-c3ccc(C)cc3)o2)n1,105%
8,COc1ccc(C2=NN(S(C)(=O)=O)C(c3ccc4nccnc4c3)C2)cc1 (stereo not drawn),91.2%
9,Oc1c(Br)cc(Br)cc1C=Nc1ccc2c(c1)OCO2,91%
10,CCOc1ccc(Nc2nc(N(C)c3ccccc3)nc(N)c2[N+](=O)[O-])cc1,106%
11,CC[n+]1cc(C)ccc1/C=C/c1ccc(N(C)C)cc1,126%
12,COc1ccc(/C=C/C(=O)c2ccc(OC)cc2O)cc1,100%
13,COc1ccc(-c2sc(C(=O)c3ccc(Cl)cc3Cl)cc2CC(=O)O)cc1,104%
14,Cn1c(=O)[nH]c(=O)c2c1nc(N1CCCCC1)n2CCOc1ccccc1,103%
15,COCc1nnc(NC(=O)c2ccc(S(=O)(=O)N3CCCCCC3)cc2)o1,96.8%
16,CC(C)c1ccc(C2C3CSCC=C3C(C#N)=C(N)C2(C#N)C#N)cc1 (stereo not drawn),97.7%
17,CC(C)(C)C(=O)C(Cl)C(=O)Nc1ccccc1 (stereo not drawn),115%
18,CCOC(=O)CSC1=NC(=O)/C(=C\c2ccc(Cl)cc2)S1,88.2%
